Screens deposited in PubChem by National Center for Advancing Translational Sciences (NCATS).
A selection: hits, their analogues and other compounds. The true share with any hit is near 3.7%.
Nrf2 inh: Nrf2 qHTS screen for inhibitors | Potency, µM (series often up to 46 µM), actives largely listed as inhibitors | 360,000 compounds, 2.1% hits | AID 504444, 2011 | A549 ARE-Fluc reporter, luciferase luminescence, 18-24 h; also: nearly all actives have a fitted effect of over 60% in size
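Quantitative HTS in A549 cells stably bearing an antioxidant response element-firefly luciferase construct. Inhibition of Nrf2-driven transcription was scored by luminescence after 18-24 h of compound exposure at 37 °C.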
Nrf2 ARE act: qHTS of Nrf2 Activators; AID 624171, 2012; 410,000 compounds, 0.31% hits; Potency, µM (top dose mostly 46.1 µM), actives largely listed as activators; AREc32 ARE-luciferase reporter (MCF7-derived line), luminescence, 24 h; also: nearly all actives have a fitted effect of over 65% in size
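Luminescent ARE reporter assay in AREc32_Fluc cells: overnight plating at 37 deg C, 24 hr compound incubation, Steady-Glo added, 30 min RT before reading.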
A549 viability: Nrf2 qHTS screen for inhibitors: counterscreen for cytotoxicity. Potency, µM (series often up to 46 µM), hits mostly inhibitors. 390,000 compounds, 0.16% hits. A549 ARE-Fluc cells, CellTiter-Fluor viability, 18-24 h. AID 504648, 2011
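A549 ARE-Fluc cells in 5% FBS OPTI-MEM, 5000 cells/well, rested 2 h then exposed to compounds in concentration-response for 18-24 h at 37 °C. Viability by CellTiter-Fluor fluorescence (Ex 405/Em 525) after 30 min; luciferase luminescence (BugLite, 15 min, RT) read afterwards.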
ELG1 repair inh: qHTS screen for small molecules that inhibit ELG1-dependent DNA repair in human embryonic kidney (HEK293T) cells expressing luciferase-tagged ELG1; HEK293T ELG1-luciferase reporter, luminescence, 16 h; DNA damage induced by 5-fluorouridine; Potency, µM (doses to about 46.1 µM), actives largely listed as inhibitors; 330,000 compounds, 2.3% hits; AID 504467, 2011; also: nearly all actives have a fitted effect of over 55% in size
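Quantitative HTS, concentration-response format. 2,000 cells/well co-treated with 5-fluorouridine and compound, 16 hr in 5% CO2 at 37 °C; ONE-Glo luminescence read after 30 min.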
ELG1 FLuc counter: qHTS screen for small molecules that inhibit ELG1-dependent DNA repair: Hit Confirmation in Cell-Based Luciferin Assay | shares compounds with ELG1 repair inh | cell-free firefly luciferase luminescence counter-screen, ViewLux | Potency, µM (titrated, usually from 46.1 µM), most hits filed as inhibitors | 350 compounds, 3% hits
ELG1 Luc conf: HTS assay for small molecules that inhibit ELG1-dependent DNA repair in human embryonic kidney (HEK293T) cells expressing luciferase-tagged ELG1: Hit Confirmation; shares compounds with ELG1 repair inh; 670 compounds, 68% hits; Potency, µM (top dose mostly 46.1 µM), hits mostly inhibitors; HEK293T ELG1-luciferase levels, luminescence; cells co-treated with 5-fluorouridine; also: nearly all actives have a fitted effect of over 55% in size
Target sequence (Q96QE3 whole entry, looked up): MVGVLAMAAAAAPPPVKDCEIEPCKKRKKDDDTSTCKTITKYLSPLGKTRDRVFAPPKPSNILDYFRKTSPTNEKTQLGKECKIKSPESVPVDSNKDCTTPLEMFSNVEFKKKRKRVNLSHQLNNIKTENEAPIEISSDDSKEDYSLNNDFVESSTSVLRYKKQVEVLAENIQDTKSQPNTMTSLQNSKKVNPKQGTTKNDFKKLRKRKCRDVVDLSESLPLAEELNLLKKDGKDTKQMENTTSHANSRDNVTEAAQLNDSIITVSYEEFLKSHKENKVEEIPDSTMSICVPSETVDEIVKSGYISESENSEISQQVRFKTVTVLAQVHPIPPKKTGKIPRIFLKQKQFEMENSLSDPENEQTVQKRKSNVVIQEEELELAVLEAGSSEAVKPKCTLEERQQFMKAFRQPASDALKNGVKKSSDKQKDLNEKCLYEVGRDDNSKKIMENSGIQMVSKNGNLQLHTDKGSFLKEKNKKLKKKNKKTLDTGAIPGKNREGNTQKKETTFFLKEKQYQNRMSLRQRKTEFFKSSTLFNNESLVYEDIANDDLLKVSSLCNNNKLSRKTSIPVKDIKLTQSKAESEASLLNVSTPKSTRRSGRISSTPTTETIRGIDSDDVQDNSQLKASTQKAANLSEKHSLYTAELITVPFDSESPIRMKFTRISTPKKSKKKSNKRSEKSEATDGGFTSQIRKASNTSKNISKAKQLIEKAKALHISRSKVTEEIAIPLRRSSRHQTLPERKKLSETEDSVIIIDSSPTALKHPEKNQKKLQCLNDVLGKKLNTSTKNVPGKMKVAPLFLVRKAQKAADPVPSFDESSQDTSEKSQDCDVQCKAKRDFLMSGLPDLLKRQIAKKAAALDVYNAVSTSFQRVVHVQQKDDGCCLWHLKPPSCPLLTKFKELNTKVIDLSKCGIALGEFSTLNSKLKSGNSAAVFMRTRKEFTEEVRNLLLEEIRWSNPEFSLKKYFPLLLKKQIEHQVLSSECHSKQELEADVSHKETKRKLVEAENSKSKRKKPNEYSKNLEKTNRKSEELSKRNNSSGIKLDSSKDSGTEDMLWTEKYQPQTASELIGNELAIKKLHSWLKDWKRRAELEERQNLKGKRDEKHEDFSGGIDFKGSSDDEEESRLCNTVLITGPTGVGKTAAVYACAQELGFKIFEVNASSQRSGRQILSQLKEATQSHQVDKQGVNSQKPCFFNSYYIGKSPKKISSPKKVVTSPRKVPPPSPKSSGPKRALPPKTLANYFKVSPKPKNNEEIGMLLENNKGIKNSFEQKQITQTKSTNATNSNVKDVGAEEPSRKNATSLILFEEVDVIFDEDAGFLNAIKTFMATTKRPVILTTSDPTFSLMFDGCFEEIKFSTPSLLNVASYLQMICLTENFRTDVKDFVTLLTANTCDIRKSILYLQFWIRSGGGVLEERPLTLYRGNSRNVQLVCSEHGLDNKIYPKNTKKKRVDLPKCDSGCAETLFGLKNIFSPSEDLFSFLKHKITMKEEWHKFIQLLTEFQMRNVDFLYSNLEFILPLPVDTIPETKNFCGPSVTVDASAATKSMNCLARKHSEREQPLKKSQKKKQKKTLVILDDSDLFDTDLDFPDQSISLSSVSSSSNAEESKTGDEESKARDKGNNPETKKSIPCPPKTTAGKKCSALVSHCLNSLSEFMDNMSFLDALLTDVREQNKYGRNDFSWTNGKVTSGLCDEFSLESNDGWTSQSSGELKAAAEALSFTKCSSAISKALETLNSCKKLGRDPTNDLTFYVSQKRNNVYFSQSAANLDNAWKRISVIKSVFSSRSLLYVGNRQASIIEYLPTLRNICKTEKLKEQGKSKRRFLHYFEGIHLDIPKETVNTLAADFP
ELG1 MMS Luc: confirmation of human ELG1 repair inhibitors, MMS stimulated. 670 compounds, 53% hits. shares compounds with ELG1 repair inh. HEK293T luciferase-tagged ELG1 level, MMS stimulated. Potency, µM (doses to about 46.1 µM), most hits filed as inhibitors; also: nearly all actives have a fitted effect of over 60% in size
ELG1 5FU viab: qHTS screen for small molecules that inhibit ELG1-dependent DNA repair: Hit Confirmation with 5FU Viability. AID 624250, 2012. Potency, µM (highest dose often 46.1 µM), actives largely listed as cytotoxic. 670 tested, under 10 active. cell viability with 5-FU, ELG1-dependent repair. shares compounds with ELG1 repair inh;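 also: ELG1-luc HEK293T cells cotreated with 5-fluorouridine at 10 µM final; viability measured 16 h after compound addition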
ELG1 MMS viab: qHTS screen for small molecules that inhibit ELG1-dependent DNA repair: Hit Confirmation with MMS Viability; shares compounds with ELG1 repair inh; 670 compounds, 33% hits; Potency, µM (highest dose often 46.1 µM), most hits filed as cytotoxic; AID 624251, 2012; Cell viability with MMS, ELG1-dependent DNA repair;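 also: ELG1-luc HEK293T cells co-treated with 10 µM MMS; viability read 16 h after compound addition; nearly all actives have a fitted effect of over 60% in size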
Cell viab unstim: qHTS screen for small molecules that inhibit ELG1-dependent DNA repair: Hit Confirmation with Unstimulated Viability Assay. shares compounds with ELG1 repair inh. cell viability counter-screen, unstimulated, luminescence. Potency, µM (titrated, usually from 45.9 µM), most hits filed as cytotoxic. 900 compounds, 8% hits. AID 624252, 2012;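 also: compound exposure lasted 16 hours before reading; nearly all actives have a fitted effect of over 55% in size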
FLuc enzyme: qHTS screen for small molecules that inhibit ELG1-dependent DNA repair: Hit Confirmation in Biochemical Luciferin Assay | 350 compounds, 10% hits | shares compounds with ELG1 repair inh | Potency, µM (highest dose often 57.5 µM), most hits filed as inhibitors | purified firefly luciferase, luminescence counter-screen | AID 624253, 2012
Large screens that a line does not name were inactive (follow-up assays come after a bar, where shown). Calls follow the shape of the dose curve; as a rule, active = well fitted curve in the direction sought with a large enough effect; inconclusive = small, poorly fitted or top-dose-only effect, or another doubt; inactive = no such curve, though single readings can be large; an effect the other way counts as inactive or inconclusive.

COc1ccccc1Cn1nnc2c(=O)[nH]c(C3CCN(C(=O)c4ccc(F)cc4)CC3)nc21	ELG1 repair inh inconclusive
O=C(N/N=C/c1ccc(F)cc1)c1cc(-c2ccc3c(c2)OCO3)n[nH]1	Nrf2 inh inconclusive, A549 viability inconclusive
O=C(CSc1nnc(-c2cccc(Cl)c2)o1)Nc1ccc2c(c1)OCCO2	Nrf2 inh inconclusive, ELG1 repair inh inconclusive | Cell viab unstim inactive
O=S(=O)(c1ccc(NC(=S)N/N=C/c2ccc(Oc3ccccc3)cc2)cc1)N1CCOCC1	none
O=C1CCc2cc(NS(=O)(=O)c3ccccc3)cc3c2N1CC3	none | ELG1 FLuc counter inactive | Cell viab unstim inactive | FLuc enzyme inactive
Cc1ccc(C)c(N2CCN(C(=O)c3cc4c(C)nc5ccccc5c4o3)CC2)c1	ELG1 repair inh inconclusive
Cc1cc(S(=O)(=O)Nc2nc(CN3CCOCC3)nc3sc4c(c23)CCCC4)ccc1F	none (no result: Nrf2 inh) | ELG1 FLuc counter inactive | ELG1 Luc conf inactive | ELG1 MMS Luc inactive | ELG1 5FU viab inactive | ELG1 MMS viab inactive | Cell viab unstim inactive | FLuc enzyme inactive
O=C1CS(=O)(=O)C2(C(=O)N(Cc3ccccc3Cl)c3ccccc32)N1c1ccc(F)cc1 (configuration not stated)	Nrf2 inh inconclusive (no result: ELG1 repair inh)
O=C(COc1ccc(Cl)cc1)NCC(c1ccco1)S(=O)(=O)c1ccc(F)cc1 (configuration not stated)	none (no result: Nrf2 inh, ELG1 repair inh)
O=C(CSc1ncnc2sccc12)N1CCCCC1	Nrf2 inh inconclusive, ELG1 repair inh inconclusive | Cell viab unstim inactive
O=C(CSc1nc2ccccc2[nH]1)N1CCN(c2ccccc2)CC1	Nrf2 inh inconclusive
CCOC(=O)C(C)NC(=O)c1cc2c(=O)[nH]c3ccc(C)cc3c2s1 (configuration not stated)	none (no result: ELG1 repair inh)
Cc1cc(C)c(Cc2c(C)nc3c(C(=O)NCc4ccco4)cnn3c2C)c(C)c1	Nrf2 inh 18µM, A549 viability inconclusive, ELG1 repair inh 7.3µM | ELG1 FLuc counter inactive | ELG1 Luc conf inconclusive | ELG1 MMS Luc 7.1µM | ELG1 5FU viab inactive | ELG1 MMS viab 7.9µM | Cell viab unstim inconclusive | FLuc enzyme inactive
O=C(NCc1ccco1)c1cc(-c2ccccc2)nc2ccccc12	none (no result: Nrf2 inh)
COc1cccc(-c2ccc3ncnc(NCc4cc(C)cs4)c3c2)c1	ELG1 repair inh inconclusive
COc1ccc(C)cc1NC(=O)CN1CCCC1c1ccc2c(c1)OCCCO2 (configuration not stated)	Nrf2 inh inconclusive, ELG1 repair inh 4.1µM | ELG1 Luc conf 3.1µM | ELG1 MMS Luc 18µM | ELG1 5FU viab inconclusive | ELG1 MMS viab inconclusive | Cell viab unstim inactive
CCn1c(COc2ccc(Cl)cc2)nnc1SCc1nc2ccccc2[nH]1	Nrf2 inh inconclusive, ELG1 repair inh inconclusive
COC(=O)c1[nH]c2ccc(C)cc2c1NC(=O)CN1CCN(c2ccccc2)CC1	Nrf2 inh 18µM, ELG1 repair inh 18µM | ELG1 FLuc counter inconclusive | ELG1 Luc conf 13µM | ELG1 MMS Luc 18µM | ELG1 5FU viab inconclusive | ELG1 MMS viab inconclusive | Cell viab unstim 25µM | FLuc enzyme inactive
COc1ccc(-n2c(=S)[nH]c3cc(C(=O)Nc4cc(C(N)=O)ccc4OC)ccc3c2=O)c(OC)c1	none
CCc1nc2c(OCC=C(C)C)cccn2c1N(C)C(=O)c1ccc(OC)cc1	none (no result: Nrf2 inh, A549 viability, ELG1 repair inh)
COc1cc(NC(=O)CCc2c(C)nc3c(c(C)nn3-c3ccccc3)c2C)cc(OC)c1OC	none (no result: ELG1 repair inh)
C/C(=N\Nc1nccnc1Cl)c1ccc(O)cc1	ELG1 repair inh inconclusive
CCN1CCN(S(=O)(=O)c2cc(OCC(=O)NC3CCCCC3)c(C)cc2Cl)CC1	Nrf2 inh 4.11µM, ELG1 repair inh inconclusive | ELG1 Luc conf inactive | ELG1 MMS Luc 3.15µM | ELG1 5FU viab inactive | ELG1 MMS viab 2.5µM | Cell viab unstim inconclusive
CCCN1CCN(C(=O)C(NC(=O)c2ccco2)C(C)C)CC1 (configuration not stated)	none
CC(C)CCNC(=O)c1cc2cc(S(=O)(=O)N3CCCCC3)ccc2n1C	none (no result: Nrf2 inh, ELG1 repair inh)
CC1(C)Cc2c(c(N3CCOCC3)nc3snc(Br)c23)CO1	Nrf2 inh inconclusive, ELG1 repair inh 16µM | ELG1 FLuc counter inactive | ELG1 Luc conf 13µM | ELG1 MMS Luc inconclusive | ELG1 5FU viab inconclusive | ELG1 MMS viab inactive | Cell viab unstim inactive | FLuc enzyme inactive
Cn1cccc1CC(=O)N/N=C/c1ccc(Cl)c([N+](=O)[O-])c1	Nrf2 ARE act inconclusive
CCOC(=O)Cc1csc(NC(=O)c2cc(-c3ccncc3)nc3ccccc23)n1	ELG1 repair inh inconclusive
CN(C(=O)c1sc2nc(N3CCOCC3)c3c(c2c1N)CCCC3)c1ccccc1	Nrf2 inh 16µM, ELG1 repair inh 13µM | ELG1 FLuc counter inactive | ELG1 Luc conf 16µM | ELG1 MMS Luc 22µM | ELG1 5FU viab inconclusive | ELG1 MMS viab inactive | Cell viab unstim inactive | FLuc enzyme inactive
